Measurements published in PubChem BioAssay AID1159580 (chemical genetic matrix, 2015).
“And” between values parts separate entries of the source, which are not always exact repeats. Equal values may be shown once. Screen size: about 5,500 compounds; about 2,000 (36%) were called active. Inconclusive results (about 18%) are left out. Cut-off read from the data, not from the text of the source: active = normalized growth mostly below about 0.91 (no sharp cut-off); inconclusive = no clear call, values can overlap the other calls; inactive = mostly above about 0.92. The list shows a part of the results.

Experiment: chemical genetic growth profiling, strain panel (AID 1159580);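 note: tested at 20 µM; growth read once vehicle control cultures reached saturation at 30 °C; 1 = growth at the plate median or of vehicle wells; lower values mean less growth of the strain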
Settings: S. cerevisiae deletion strains, growth OD

Measured: normalized growth

CC(C)C(=O)Nc1ccc([N+](=O)[O-])c(C(F)(F)F)c1
inactive: locus YAL013W, strain DEP1, hits give low values 0.995 | locus YAL021C, strain ccr4, hits give low values 1.03 | locus YAL026C, strain drs2, hits give low values 1.01 | locus YAL030W, strain snc1, hits give low values 1.02 | locus YAL040C, strain CLN3, hits give low values 0.959 | locus YBL061C, strain skt5, hits give low values 1.02 | locus YBR009C, strain hhf1, hits give low values 1.03 | locus YBR021W, strain FUR4, hits give low values 0.929 | locus YBR023C, strain chs3, hits give low values 1.03 | locus YBR171W, strain sec66, hits give low values 1.04 | locus YBR229C, strain ROT2, hits give low values 0.99 | locus YBR231C, strain swc5, hits give low values 0.994 | locus YBR279W, strain paf1, hits give low values 1.02 | locus YCL011C, strain gbp2, hits give low values 1.02 | locus YCL016C, strain dcc1, hits give low values 1.01 | locus YCL029C, strain bik1, hits give low values 0.99 | locus YCL061C, strain MRC1 (second series), hits give low values 0.999 | locus YCL069W, strain vba3, hits give low values 1.02 | locus YCR088W, strain abp1, hits give low values 1.01 | locus YDL005C, strain med2, hits give low values 1.03 | locus YDL035C, strain GPR1, hits give low values 0.993 | locus YDL040C, strain nat1, hits give low values 1.02 | locus YDL074C, strain BRE1, hits give low values 0.946 | locus YDL101C, strain DUN1, hits give low values 0.993 | locus YDL134C, strain PPH21, hits give low values 0.991 | locus YDL185W, strain tfp1, hits give low values 0.98 | locus YDL192W, strain arf1, hits give low values 0.977 | locus YDR001C, strain nth1, hits give low values 1.02 | locus YDR069C, strain doa4, hits give low values 1.02 | locus YDR101C, strain arx1, hits give low values 0.969 | locus YDR137W, strain rgp1, hits give low values 0.983 | locus YDR150W, strain NUM1, hits give low values 0.994 and 0.998 | locus YDR159W, strain sac3, hits give low values 1.03 | locus YDR162C, strain NBP2, hits give low values 0.982 | locus YDR195W, strain ref2 1.07 | locus YDR297W, strain sur2, hits give low values 1.01 | locus YDR318W, strain mcm21, hits give low values 0.964 | locus YDR334W, strain swr1, hits give low values 1.01 | locus YDR335W, strain msn5, hits give low values 1.03 | locus YDR363W, strain ESC2, hits give low values 1.05 | locus YDR388W, hits give low values 0.961 | locus YDR392W, strain spt3, hits give low values 0.999 | locus YDR502C, strain sam2, hits give low values 0.96 | locus YEL003W, strain gim4, hits give low values 1.02 | locus YEL037C, strain rad23, hits give low values 1.02 | locus YEL061C, strain CIN8 (second series), hits give low values 1.01 | locus YEL061C, strain CIN8, hits give low values 0.993 | locus YER002W, strain NOP16, hits give low values 0.972 | locus YER015W, strain faa2, hits give low values 1.02 | locus YER016W, strain bim1, hits give low values 1.01 | locus YER110C, hits give low values 0.979 | locus YER111C, strain swi4, hits give low values 1.03 | locus YER155C, strain BEM2 (second series), hits give low values 0.993 | locus YER155C, strain BEM2, hits give low values 0.985 | locus YER167W, strain BCK2, hits give low values 0.969 | locus YFR010W, strain ubp6, hits give low values 1.04 | locus YGL078C, strain dbp3, hits give low values 0.984 | locus YGL086W, strain mad1, hits give low values 0.984 | locus YGL167C, strain pmr1, hits give low values 1.03 | locus YGL173C, strain kem1, hits give low values 1.03 | locus YGL227W, strain vid30, hits give low values 1.03 | locus YGL240W, strain doc1, hits give low values 1.01 | locus YGL248W, strain PDE1, hits give low values 0.988 | locus YGL253W, strain hxk2, hits give low values 1.02 | locus YGR078C, strain PAC10, hits give low values 0.992 and 0.982 | locus YGR135W, strain pre9, hits give low values 0.968 | locus YGR229C, strain SMI1, hits give low values 0.978 | locus YGR252W, strain gcn5, hits give low values 0.916 | locus YHR013C, strain ard1, hits give low values 0.995 | locus YHR027C, strain rpn1, hits give low values 1.04 | locus YHR030C, strain SLT2, hits give low values 0.994 and 0.977 | locus YHR079C, strain IRE1 (second series), hits give low values 0.975 | locus YHR079C, strain IRE1, hits give low values 0.964 | locus YHR094C, strain hxt1, hits give low values 0.98 | locus YHR129C, strain ARP1, hits give low values 0.981 | locus YHR142W, strain chs7, hits give low values 1.03 | locus YHR200W, strain rpn10, hits give low values 0.963 | locus YIL066C, strain RNR3, hits give low values 0.986 | locus YIL073C, strain SPO22, hits give low values 0.98 | locus YIL125W, strain kgd1, hits give low values 0.983 | locus YIR030C, strain dcg1, hits give low values 0.973 | locus YJL092W, strain hpr5, hits give low values 1.03 | locus YJL095W, strain BCK1 (second series), hits give low values 1.01 | locus YJL095W, strain BCK1, hits give low values 0.958 and 0.976 | locus YJL115W, strain asf1, hits give low values 1.03 | locus YJL129C, strain trk1, hits give low values 1.04 | locus YJL134W, strain LCB3, hits give low values 0.986 | locus YJL154C, strain vps35, hits give low values 1.02 | locus YJL164C, strain tpk1, hits give low values 1.02 | locus YJL166W, strain qcr8, hits give low values 1.02 | locus YJL168C, strain set2, hits give low values 0.977 | locus YJL187C, strain SWE1 (second series), hits give low values 0.988 | locus YJR043C, strain POL32, hits give low values 0.967 | locus YJR066W, strain TOR1, hits give low values 0.92 | locus YJR075W, strain HOC1, hits give low values 0.98
